Experimental findings from PubChem BioAssay are described below.

Test [1] in a line: antimalarial activity against Dd2 strain (AID 2302;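 active means growth inhibition above 50% at the single 2 µM test dose, taken to imply half-maximal potency below 2 µM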;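 further: 0% = DMSO untreated growth and 100% = chloroquine plus artemisinin killed control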). To be noted: P. falciparum Dd2 in RBCs, LDH growth readout, 72 h; at 2 µM; hits give high values.
A short description of test [2]: human hepatoma cell viability loss – ATP luminescence, cytotoxicity control for P. falciparum antimalarial project, primary screen (AID 2303;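 active means inhibition above 50%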;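 further: 0% = DMSO wells and 100% = digitonin-killed cells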). To be noted: HepG2 viability, 24-48 h, at 10 µM, hits give high values.
The target of test [3] is L-lactate dehydrogenase (Plasmodium falciparum (isolate CDC / Honduras)) (UniProt Q27743). Kind of test: PfLDH activity inhibition – cell lysate, 3D7 strain, counter-screen for P. falciparum growth inhibition project (AID 2304).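 Further: 0% = vehicle and 100% = reference inhibitor.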 To be noted: P. falciparum 3D7 crude extract, LDH APAD/NBT absorbance; at 2 µM; hits give high values. (The purpose of a counterscreen is to sort out artefacts and off-target activity.)
Sequence of L-lactate dehydrogenase (Plasmodium falciparum (isolate CDC / Honduras)) (Q27743 whole entry, looked up): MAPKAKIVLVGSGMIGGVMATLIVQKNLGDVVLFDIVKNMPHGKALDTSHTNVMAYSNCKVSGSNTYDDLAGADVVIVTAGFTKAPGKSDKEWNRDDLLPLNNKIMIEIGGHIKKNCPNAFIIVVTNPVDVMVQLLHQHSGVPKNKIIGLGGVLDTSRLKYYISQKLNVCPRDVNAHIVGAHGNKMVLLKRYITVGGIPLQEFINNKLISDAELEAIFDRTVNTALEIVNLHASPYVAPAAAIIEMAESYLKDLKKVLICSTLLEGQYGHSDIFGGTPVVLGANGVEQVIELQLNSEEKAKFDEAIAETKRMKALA

A short description of test [4]: inhibition of 3D7 malaria parasite growth – strain 3D7 (AID 2306).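 Further: 0% = DMSO wells and 100% = chloroquine plus artemisinin control wells.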 To be noted: P. falciparum 3D7 erythrocytic growth, LDH absorbance, 72 h; at 2 µM; hits give high values.
Test [5] addresses Calcium-dependent protein kinase 1 (Plasmodium falciparum (isolate 3D7)) (UniProt P62344). Kind of test: PfCDPK1 kinase inhibitors, biochemical, TCAMS library (AID 1159585; cut-off not given, nearly all actives have IC50 up to about 0.98 µM;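 further: inhibitors leave more ATP so luminescence rises with inhibition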). To be noted: recombinant PfCDPK1, Kinase-Glo ATP depletion luminescence. On the technique in general: Kinase-Glo reads ATP consumption through a luciferase reaction.
The target in test [6] is Plasmodium falciparum protein kinase 6 (PK6, PF3D7_1337100) (UniProt Q8IDW1). Kind of test: PfPK6 kinase inhibitors, biochemical, TCAMS library (AID 1159586). Particulars: recombinant PfPK6, Kinase-Glo ATP depletion luminescence.
Sequence of Plasmodium falciparum protein kinase 6 (PK6, PF3D7_1337100) (Q8IDW1 1-305): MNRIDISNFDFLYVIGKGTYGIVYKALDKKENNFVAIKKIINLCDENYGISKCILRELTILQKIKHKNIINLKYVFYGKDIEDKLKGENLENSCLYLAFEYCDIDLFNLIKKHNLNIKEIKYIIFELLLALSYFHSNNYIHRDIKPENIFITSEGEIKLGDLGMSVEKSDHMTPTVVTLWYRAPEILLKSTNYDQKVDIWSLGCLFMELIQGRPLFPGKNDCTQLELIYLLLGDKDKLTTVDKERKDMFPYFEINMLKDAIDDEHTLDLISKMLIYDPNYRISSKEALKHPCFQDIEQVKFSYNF
Test [7] concerns the target Protein kinase 7 (PK7), Plasmodium falciparum 3D7 (PF3D7_0213400) (UniProt Q7YTF7). Nature of the test: inhibition of Plasmodium PK7 catalytic activity – biochemical, TCAMS antimalarial set, Kinase-Glo luminescence (AID 1159587). Particulars: recombinant PfPK7, Kinase-Glo ATP depletion luminescence.
Test [8] has as its target Calcium-dependent protein kinase 4 (Plasmodium falciparum (isolate 3D7)) (UniProt Q8IBS5). Nature of the test: PfCDPK4 kinase inhibitors, biochemical, TCAMS library (AID 1159588; cut-off not given, nearly all actives have IC50 up to about 0.91 µM). To be noted: recombinant PfCDPK4, Kinase-Glo ATP depletion luminescence.

A number with no mark means an inactive call. For some of these results: Results with a measured potency or affinity are listed apart. The source made the active and inactive calls. Unless noted, how the calls were made is not given here.

Sequence of Calcium-dependent protein kinase 1 (Plasmodium falciparum (isolate 3D7)) (P62344 whole entry, looked up): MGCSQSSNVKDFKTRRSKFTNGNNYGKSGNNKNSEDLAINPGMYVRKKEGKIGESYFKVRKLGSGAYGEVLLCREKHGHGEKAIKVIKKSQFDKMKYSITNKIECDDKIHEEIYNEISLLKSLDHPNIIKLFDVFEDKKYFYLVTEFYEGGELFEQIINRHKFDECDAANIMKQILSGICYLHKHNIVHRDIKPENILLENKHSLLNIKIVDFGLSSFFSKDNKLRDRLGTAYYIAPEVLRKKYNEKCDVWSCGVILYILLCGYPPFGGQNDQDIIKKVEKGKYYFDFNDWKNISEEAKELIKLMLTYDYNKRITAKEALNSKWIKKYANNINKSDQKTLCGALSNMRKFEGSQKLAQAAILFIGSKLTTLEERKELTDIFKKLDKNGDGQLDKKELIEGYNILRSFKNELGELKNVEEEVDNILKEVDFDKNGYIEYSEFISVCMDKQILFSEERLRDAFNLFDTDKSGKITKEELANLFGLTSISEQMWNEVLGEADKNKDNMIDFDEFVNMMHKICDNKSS
Sequence of Protein kinase 7 (PK7), Plasmodium falciparum 3D7 (PF3D7_0213400) (Q7YTF7 1-343): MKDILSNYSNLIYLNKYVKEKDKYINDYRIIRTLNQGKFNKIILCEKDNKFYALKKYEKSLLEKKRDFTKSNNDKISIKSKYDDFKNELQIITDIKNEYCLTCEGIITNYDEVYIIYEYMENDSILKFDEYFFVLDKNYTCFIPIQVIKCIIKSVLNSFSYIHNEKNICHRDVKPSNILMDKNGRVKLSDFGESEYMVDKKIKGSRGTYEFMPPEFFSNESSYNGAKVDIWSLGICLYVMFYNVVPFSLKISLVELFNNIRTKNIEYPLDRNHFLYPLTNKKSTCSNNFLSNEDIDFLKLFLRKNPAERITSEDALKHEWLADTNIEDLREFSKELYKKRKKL
Sequence of Calcium-dependent protein kinase 4 (Plasmodium falciparum (isolate 3D7)) (Q8IBS5 whole entry, looked up): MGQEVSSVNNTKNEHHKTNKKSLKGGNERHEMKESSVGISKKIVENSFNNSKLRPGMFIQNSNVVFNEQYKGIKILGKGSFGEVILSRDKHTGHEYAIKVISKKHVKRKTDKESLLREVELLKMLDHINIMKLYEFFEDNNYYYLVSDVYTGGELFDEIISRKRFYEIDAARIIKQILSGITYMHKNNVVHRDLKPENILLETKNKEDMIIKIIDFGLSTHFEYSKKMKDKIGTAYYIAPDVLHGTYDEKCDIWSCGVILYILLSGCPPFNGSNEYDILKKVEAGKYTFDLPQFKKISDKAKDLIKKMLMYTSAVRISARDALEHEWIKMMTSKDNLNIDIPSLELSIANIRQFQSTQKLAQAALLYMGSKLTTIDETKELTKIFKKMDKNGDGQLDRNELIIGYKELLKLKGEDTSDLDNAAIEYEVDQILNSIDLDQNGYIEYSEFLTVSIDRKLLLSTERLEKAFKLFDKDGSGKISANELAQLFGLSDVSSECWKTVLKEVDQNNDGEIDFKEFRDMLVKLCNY

In the case of `Cc1noc(C)c1-c1cccc(CNCc2cccc(-c3cccc(-c4nc5ccc(F)cc5[nH]4)c3)c2)c1`, the figures for the growth inhibition in test [1] and in test [4] were 73% (active) and 103% (active), respectively. Moreover, the inhibition is 18% in test [2] and 3% in test [3]. The outcome in test [5], in test [6], in test [7] and in test [8] was inactive.
As for `O=C(Nc1ccc2c(c1)CCN(C1CCC1)CC2)c1ccc(-c2cn3ccccc3n2)cc1`, the growth inhibition in test [1] is 42%; in test [4], 102% (active). Besides, the inhibition was 13% in test [2] and 2% in test [3]. For the same compound, the result in test [5], in test [6], in test [7] and in test [8] was inactive.
Consider `Cc1ccc(F)cc1S(=O)(=O)Nc1cccc(CCN2CCC(N3CCCCC3)CC2)c1`, for which the figures for the growth inhibition in test [1] and in test [4] were 9% and 96% (active), respectively. Besides, the inhibition is 15% in test [2] and 5% in test [3]. In addition, the result in test [5], in test [6], in test [7] and in test [8] was inactive.
Consider `O=C(NC1CCCC1)c1cc2c(=O)n3ccccc3nc2nc1NCCc1ccccc1`, for which the figures for the growth inhibition in test [1] and in test [4] were 61% (active) and 101% (active), respectively. Moreover, the inhibition is 19% in test [2] and 2% in test [3]. The outcome in test [5], in test [6], in test [7] and in test [8] was inactive.
Regarding `CC(C)(C)c1nn(-c2ccc(Cl)cc2)c2[nH]c(=O)c(CNC3CCCC3)cc12`, the growth inhibition in test [1] and in test [4] was 99% (active) in each case. Also, the inhibition was -2% in test [2] and 1% in test [3]. In addition, the result in test [5], in test [6], in test [7] and in test [8] was inactive.
`CNC(=O)CNC(=O)COc1cccc2ccccc12`: the values for the growth inhibition in test [1] and in test [4] were -6% and 98% (active), respectively. Also, the inhibition in test [2] was 3%; in test [3], -8%. Besides, the outcome in test [5], in test [6], in test [7] and in test [8] was inactive.
For the compound `O=C(NC1CC1)c1ccc2cc(C(=O)N3Cc4ccccc4C(c4ccccc4)C3)ccc2c1` (stereo not given), the growth inhibition in test [1] was 64% (active); in test [4] it was 97% (active). The figures for the inhibition in test [2] and in test [3] were -2% and 1%, respectively. Besides, the outcome in test [5], in test [6], in test [7] and in test [8] was inactive.
Regarding `C=C[C@]1(C)C[C@@H](OC(=O)c2n[nH]c3ccccc3c2=O)[C@]2(C)[C@H](C)CC[C@]3(CCC(=O)[C@H]32)[C@@H](C)[C@@H]1O`, the figures for the growth inhibition in test [1] and in test [4] were 84% (active) and 96% (active), respectively. Moreover, the values for the inhibition in test [2] and in test [3] were -6% and 0%, respectively. The result in test [5], in test [6], in test [7] and in test [8] was inactive.
On to `Cc1ccccc1C1CCN(c2ncc(C(=O)Nc3ccccc3)cc2Cl)CC1`, for which the growth inhibition in test [1] and in test [4] was 83% (active) throughout. The inhibition was 29% in test [2] and -3% in test [3]. Moreover, the outcome in test [5], in test [6], in test [7] and in test [8] was inactive.
As for `CCN(c1ccccc1)S(=O)(=O)c1ccc(NC(=O)c2cc(-c3cc(C)ccc3O)n[nH]2)cc1`, the growth inhibition in test [1] was 55% (active); in test [4], 99% (active). The inhibition in test [2] is 49%; in test [3] it was -3%. Also, the outcome in test [5], in test [6], in test [7] and in test [8] was inactive.
Turning to `Cc1ccc2nc(C)n(C3CCN(C(=O)Cc4ccc(F)c(F)c4)CC3)c2c1`, the growth inhibition in test [1] and in test [4] was 100% (active) in each case. For the same compound, the inhibition in test [2] was 4%; in test [3], 0%. For the same compound, the outcome in test [5], in test [6], in test [7] and in test [8] was inactive.
Regarding `Nc1nc(N)c2c3c(cnc2n1)CCCC3`, the growth inhibition is -4% in test [1] and 95% (active) in test [4]. Moreover, the figures for the inhibition in test [2] and in test [3] were 61% (active) and -4%, respectively. The result in test [5], in test [6], in test [7] and in test [8] was inactive.
`CCn1c(C)c(C)c2cc(C(=O)Nc3ccon3)ccc21`: the results for the growth inhibition in test [1] and in test [4] were 93% (active) and 95% (active), respectively. Also, the inhibition in test [2] is 3%; in test [3], -3%. The result in test [5], in test [6], in test [7] and in test [8] was inactive.
As for `COc1ccc(CN(C)C(=O)CCNS(=O)(=O)c2ccc3c(c2)OCCCO3)cc1F`, the growth inhibition is 94% (active) in test [1] and 96% (active) in test [4]. Moreover, the inhibition is 9% in test [2] and 0% in test [3]. Further, the outcome in test [5], in test [6], in test [7] and in test [8] was inactive.
For `Fc1cc(Cl)ccc1Nc1ccnc2cc(-c3scnc3CNCCN3CCOCC3)ccc12`, the growth inhibition is 84% (active) in test [1] and 99% (active) in test [4]. Also, the inhibition was -7% in test [2] and -2% in test [3]. Also, the result in test [5], in test [6], in test [7] and in test [8] was inactive.
As for `Nc1nc(-c2ccccn2)nc(-n2nc(-c3cccc(C(F)(F)F)c3)cc2N)n1`, the growth inhibition was 74% (active) in test [1] and 87% (active) in test [4]. Also, the inhibition in test [2] is 14%; in test [3], -5%. Moreover, the outcome in test [5], in test [6], in test [7] and in test [8] was inactive.
In the case of `O=C(Nc1cccc(F)c1)NC1CCN(c2ccnc3cc(Cl)ccc23)CC1`, the growth inhibition was 37% in test [1] and 96% (active) in test [4]. The figures for the inhibition in test [2] and in test [3] were 11% and -4%, respectively. Further, the result in test [5], in test [6], in test [7] and in test [8] was inactive.
Turning to `O=C(NC1CCN(Cc2ccccc2)CC1)c1ccc(-c2nc3cc(Cl)c(Cl)cc3[nH]2)c(F)c1`, the growth inhibition was 83% (active) in test [1] and 101% (active) in test [4]. In addition, the inhibition is 4% in test [2] and -2% in test [3]. In addition, the outcome in test [5], in test [6], in test [7] and in test [8] was inactive.
Consider `CN(c1ccc2c(c1)nc(Nc1cc(C(C)(C)C)on1)n2C)c1ccnc(Nc2ccc(CS(C)(=O)=O)cc2)n1`, for which the results for the growth inhibition in test [1] and in test [4] were 13% and 89% (active), respectively. The inhibition was 77% (active) in test [2] and -6% in test [3]. Moreover, the result in test [5], in test [6], in test [7] and in test [8] was inactive.
For the compound `Cc1nc2ccc3ccc(CNc4ccc(C(=O)N[C@@H](CCC(=O)O)C(=O)N[C@@H](Cc5cccs5)C(=O)O)c(F)c4)cc3c2c(=O)[nH]1`, the growth inhibition is 96% (active) in test [1] and 97% (active) in test [4]. Besides, the inhibition in test [2] was 43%; in test [3], 4%. The outcome in test [5], in test [6], in test [7] and in test [8] was inactive.

As a reminder, the inhibition is the relative decrease from the control value, in per cent.
